According to the supplement of paper PMC11732987, “Enantioselective OTUD7B fragment discovery through chemoproteomics screening and high-throughput optimisation” (Communications Chemistry, 2025):

Assays:
Test in all cases: log2 ratio of Biotin-Ahx-Ub-VS probe labelling (fragment/DMSO); higher = less target engagement (more negative = stronger competition), active = hit call of the paper (q ≤ 0.05, log2 ratio ≤ -1)
Conditions in all cases: compound concentration: 200 uM; treatment time: 3 h
[1] = molecular target: T1, USP42 (UniProt Q9H9J4)
T1 sequence (whole entry): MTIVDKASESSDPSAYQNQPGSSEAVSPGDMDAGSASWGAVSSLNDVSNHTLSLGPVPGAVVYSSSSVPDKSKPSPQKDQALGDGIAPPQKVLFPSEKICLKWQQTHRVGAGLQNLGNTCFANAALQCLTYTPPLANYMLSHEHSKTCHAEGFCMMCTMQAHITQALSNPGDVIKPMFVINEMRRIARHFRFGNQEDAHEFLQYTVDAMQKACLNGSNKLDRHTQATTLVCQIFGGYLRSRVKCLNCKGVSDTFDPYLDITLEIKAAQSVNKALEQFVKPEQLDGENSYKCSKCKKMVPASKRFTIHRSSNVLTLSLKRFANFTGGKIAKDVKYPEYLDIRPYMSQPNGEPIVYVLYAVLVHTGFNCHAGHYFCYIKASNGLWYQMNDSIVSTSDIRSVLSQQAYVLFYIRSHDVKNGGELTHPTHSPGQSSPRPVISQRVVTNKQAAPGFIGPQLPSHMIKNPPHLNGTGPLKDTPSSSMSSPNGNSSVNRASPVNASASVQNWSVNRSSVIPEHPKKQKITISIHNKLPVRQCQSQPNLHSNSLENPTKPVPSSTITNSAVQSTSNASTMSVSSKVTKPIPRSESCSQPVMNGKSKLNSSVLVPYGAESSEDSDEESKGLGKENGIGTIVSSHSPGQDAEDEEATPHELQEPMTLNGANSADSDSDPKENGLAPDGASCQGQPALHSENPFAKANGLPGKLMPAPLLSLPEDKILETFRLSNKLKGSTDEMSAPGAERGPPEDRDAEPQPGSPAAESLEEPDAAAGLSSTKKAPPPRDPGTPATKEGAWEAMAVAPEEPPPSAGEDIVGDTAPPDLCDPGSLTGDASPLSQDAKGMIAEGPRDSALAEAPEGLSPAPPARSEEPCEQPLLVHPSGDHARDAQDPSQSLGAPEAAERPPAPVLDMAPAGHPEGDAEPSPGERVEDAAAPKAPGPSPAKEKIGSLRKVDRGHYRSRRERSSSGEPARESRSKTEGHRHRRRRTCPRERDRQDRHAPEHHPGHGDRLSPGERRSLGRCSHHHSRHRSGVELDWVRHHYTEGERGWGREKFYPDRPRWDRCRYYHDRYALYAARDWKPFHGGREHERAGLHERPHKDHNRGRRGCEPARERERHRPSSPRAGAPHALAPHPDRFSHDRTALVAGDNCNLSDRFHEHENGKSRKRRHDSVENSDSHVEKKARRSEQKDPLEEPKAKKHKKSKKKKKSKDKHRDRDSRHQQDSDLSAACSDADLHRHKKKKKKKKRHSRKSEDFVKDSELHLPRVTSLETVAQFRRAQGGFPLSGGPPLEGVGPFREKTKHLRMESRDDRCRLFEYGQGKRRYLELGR
In short: (§1)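 Triplicate samples of HEK293T lysate, 495 µg each, received fragment at 200 µM or vehicle for 3 h, followed by Biotin-Ahx-Ub-VS (0.5 µM final) for 1 h. After NeutrAvidin enrichment of labelled DUBs and LysC/trypsin digestion, peptides were run by diaPASEF LC-MS/MS. The values are average log2 fragment/vehicle ratios from global-median-normalised Spectronaut label-free quantities, tested by unpaired t-test on proteins having ≥2 unique peptides.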

[2] = molecular target: USP46 (UniProt P62068)
Sequence of USP46 (P62068 whole entry): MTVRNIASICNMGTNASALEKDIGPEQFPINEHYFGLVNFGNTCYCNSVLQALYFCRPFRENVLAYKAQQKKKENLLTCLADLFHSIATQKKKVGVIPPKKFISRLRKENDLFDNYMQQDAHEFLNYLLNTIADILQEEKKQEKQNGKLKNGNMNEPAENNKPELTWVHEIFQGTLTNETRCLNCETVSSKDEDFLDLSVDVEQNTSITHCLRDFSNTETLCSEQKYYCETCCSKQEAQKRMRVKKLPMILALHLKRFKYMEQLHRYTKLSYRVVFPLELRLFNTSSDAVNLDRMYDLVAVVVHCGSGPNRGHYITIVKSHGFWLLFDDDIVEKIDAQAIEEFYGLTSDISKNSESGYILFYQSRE
In short: as §1

[3] = molecular target: T2, USP47 (UniProt Q96K76)
T2 sequence (whole entry): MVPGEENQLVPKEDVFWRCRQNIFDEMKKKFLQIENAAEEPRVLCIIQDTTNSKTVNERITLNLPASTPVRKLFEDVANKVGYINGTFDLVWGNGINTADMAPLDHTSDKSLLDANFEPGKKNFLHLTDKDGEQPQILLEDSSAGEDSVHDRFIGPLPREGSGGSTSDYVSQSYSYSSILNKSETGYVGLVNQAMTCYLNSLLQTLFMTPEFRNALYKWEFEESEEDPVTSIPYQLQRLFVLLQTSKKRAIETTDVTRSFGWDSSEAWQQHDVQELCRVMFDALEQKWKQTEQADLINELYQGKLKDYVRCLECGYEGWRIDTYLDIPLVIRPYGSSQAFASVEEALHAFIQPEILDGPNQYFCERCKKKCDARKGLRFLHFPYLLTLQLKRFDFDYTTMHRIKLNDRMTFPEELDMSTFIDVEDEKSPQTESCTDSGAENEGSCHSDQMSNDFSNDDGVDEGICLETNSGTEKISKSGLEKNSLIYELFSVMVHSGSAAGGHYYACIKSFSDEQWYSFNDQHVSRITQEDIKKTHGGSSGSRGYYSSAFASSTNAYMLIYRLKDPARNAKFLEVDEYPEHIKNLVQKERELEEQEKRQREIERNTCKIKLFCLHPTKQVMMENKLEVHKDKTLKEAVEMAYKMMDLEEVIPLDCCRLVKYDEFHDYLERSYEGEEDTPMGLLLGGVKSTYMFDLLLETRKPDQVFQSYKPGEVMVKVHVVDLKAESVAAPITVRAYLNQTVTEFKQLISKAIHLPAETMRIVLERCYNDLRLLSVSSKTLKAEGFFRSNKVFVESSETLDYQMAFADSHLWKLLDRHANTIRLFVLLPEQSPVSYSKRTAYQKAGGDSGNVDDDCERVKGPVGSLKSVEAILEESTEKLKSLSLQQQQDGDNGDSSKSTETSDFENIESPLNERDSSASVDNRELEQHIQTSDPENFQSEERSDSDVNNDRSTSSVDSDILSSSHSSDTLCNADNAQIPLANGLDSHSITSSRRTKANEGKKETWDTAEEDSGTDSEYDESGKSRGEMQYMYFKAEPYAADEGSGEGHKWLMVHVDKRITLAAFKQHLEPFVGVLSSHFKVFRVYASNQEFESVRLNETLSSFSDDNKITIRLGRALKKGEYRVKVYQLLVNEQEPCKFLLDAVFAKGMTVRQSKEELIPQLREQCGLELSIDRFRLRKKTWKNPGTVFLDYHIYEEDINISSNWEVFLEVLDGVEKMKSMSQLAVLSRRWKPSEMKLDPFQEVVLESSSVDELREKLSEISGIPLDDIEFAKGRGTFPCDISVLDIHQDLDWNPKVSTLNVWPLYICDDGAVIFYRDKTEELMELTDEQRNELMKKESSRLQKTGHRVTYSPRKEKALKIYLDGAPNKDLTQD
In short: as §1

[4] = molecular target: T3, USP48 (UniProt Q86UV5)
T3 sequence (whole entry): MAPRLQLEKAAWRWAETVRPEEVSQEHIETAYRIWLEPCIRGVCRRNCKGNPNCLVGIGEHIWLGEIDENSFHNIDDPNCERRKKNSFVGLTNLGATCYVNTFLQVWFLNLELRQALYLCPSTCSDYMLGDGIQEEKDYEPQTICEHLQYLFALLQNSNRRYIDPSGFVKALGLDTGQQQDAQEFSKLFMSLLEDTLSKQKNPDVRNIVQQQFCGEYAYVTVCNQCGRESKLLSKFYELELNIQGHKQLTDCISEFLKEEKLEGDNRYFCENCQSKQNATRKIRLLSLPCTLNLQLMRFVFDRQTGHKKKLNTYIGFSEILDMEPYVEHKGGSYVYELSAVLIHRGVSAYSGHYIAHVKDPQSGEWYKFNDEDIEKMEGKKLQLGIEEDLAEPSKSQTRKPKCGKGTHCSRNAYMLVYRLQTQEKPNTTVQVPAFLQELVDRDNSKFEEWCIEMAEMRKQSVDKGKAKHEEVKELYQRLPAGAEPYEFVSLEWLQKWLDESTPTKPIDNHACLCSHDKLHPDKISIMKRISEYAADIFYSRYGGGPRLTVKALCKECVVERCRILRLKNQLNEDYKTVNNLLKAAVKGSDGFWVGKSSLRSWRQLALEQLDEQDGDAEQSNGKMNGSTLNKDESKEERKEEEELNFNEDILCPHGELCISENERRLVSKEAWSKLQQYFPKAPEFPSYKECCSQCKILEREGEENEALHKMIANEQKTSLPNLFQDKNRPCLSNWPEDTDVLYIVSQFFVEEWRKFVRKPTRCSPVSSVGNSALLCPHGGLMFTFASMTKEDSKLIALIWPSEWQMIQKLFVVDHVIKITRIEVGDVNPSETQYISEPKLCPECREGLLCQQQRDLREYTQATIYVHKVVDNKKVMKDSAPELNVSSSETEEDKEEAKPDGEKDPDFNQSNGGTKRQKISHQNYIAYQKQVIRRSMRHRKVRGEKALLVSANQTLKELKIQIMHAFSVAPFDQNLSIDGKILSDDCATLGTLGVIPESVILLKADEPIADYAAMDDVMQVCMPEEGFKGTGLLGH
In short: as §1

[5] = molecular target: T4, USP5 (UniProt P45974)
T4 sequence (whole entry): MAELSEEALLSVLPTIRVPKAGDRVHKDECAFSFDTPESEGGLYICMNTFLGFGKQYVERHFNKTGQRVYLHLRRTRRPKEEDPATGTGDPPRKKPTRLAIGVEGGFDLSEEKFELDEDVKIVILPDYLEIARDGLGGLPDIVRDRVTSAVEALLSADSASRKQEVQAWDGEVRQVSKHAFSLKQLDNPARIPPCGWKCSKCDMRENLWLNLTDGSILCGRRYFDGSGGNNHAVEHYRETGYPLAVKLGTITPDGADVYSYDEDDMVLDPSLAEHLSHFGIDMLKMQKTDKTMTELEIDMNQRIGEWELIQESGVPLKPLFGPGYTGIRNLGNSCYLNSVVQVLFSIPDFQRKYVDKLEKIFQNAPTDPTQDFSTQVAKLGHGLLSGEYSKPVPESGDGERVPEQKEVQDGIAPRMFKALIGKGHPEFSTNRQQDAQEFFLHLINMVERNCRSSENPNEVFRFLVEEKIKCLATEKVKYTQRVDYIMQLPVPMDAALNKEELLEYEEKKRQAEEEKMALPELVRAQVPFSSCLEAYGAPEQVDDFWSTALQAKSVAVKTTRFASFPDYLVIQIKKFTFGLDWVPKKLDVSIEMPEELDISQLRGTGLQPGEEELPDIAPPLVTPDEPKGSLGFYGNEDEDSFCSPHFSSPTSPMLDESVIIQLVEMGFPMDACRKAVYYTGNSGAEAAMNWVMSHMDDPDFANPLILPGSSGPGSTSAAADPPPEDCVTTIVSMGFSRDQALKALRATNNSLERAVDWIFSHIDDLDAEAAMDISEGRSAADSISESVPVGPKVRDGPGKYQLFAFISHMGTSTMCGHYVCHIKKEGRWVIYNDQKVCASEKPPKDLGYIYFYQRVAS
In short: as §1

[6] = molecular target: USP54 (UniProt Q70EL1)
Sequence of USP54 (Q70EL1 whole entry): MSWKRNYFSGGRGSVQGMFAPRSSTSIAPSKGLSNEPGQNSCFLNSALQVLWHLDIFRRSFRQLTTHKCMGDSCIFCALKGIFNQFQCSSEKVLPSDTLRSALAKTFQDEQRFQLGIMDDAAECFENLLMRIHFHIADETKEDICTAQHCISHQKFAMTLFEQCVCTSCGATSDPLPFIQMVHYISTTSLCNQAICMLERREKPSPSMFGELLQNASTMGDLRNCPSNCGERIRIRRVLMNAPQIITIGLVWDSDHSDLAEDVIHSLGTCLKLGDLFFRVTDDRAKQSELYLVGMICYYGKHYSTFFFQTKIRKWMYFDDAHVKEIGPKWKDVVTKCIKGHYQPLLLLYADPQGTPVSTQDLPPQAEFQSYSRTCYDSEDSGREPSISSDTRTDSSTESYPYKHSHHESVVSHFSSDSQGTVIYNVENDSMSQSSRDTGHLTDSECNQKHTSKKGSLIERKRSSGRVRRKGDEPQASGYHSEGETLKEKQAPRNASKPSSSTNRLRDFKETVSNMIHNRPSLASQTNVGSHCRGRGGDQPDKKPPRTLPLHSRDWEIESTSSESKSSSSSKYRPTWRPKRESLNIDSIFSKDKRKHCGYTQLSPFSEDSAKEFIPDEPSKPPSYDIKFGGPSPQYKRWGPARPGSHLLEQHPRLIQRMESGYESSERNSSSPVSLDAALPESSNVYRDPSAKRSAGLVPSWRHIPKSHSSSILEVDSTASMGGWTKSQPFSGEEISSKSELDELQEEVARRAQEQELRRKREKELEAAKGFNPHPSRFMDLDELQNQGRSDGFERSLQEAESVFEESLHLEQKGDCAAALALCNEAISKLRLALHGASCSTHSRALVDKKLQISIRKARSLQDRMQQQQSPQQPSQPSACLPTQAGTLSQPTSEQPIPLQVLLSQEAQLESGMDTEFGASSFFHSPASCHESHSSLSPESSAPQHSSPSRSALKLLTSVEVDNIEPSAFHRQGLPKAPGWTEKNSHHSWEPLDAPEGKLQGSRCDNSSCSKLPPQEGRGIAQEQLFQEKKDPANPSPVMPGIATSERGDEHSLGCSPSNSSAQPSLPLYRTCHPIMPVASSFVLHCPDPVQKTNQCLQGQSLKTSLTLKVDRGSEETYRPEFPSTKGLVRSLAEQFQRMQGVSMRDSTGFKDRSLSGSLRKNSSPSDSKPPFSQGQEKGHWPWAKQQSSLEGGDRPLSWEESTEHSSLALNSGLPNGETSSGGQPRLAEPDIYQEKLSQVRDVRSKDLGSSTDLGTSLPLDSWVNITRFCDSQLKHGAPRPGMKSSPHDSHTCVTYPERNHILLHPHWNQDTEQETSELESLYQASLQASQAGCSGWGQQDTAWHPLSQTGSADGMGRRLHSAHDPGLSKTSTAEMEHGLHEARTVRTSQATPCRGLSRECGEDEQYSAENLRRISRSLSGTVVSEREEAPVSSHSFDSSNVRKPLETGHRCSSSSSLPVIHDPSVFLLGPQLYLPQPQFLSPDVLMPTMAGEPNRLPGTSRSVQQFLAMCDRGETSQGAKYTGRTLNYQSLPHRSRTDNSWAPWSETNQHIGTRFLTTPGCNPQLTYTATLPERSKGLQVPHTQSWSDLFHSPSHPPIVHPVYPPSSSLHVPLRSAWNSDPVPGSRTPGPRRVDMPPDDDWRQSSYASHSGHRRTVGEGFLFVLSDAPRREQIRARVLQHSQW
In short: as §1

[7] = molecular target: USP7 (UniProt Q93009)
Sequence of USP7 (Q93009 whole entry, looked up): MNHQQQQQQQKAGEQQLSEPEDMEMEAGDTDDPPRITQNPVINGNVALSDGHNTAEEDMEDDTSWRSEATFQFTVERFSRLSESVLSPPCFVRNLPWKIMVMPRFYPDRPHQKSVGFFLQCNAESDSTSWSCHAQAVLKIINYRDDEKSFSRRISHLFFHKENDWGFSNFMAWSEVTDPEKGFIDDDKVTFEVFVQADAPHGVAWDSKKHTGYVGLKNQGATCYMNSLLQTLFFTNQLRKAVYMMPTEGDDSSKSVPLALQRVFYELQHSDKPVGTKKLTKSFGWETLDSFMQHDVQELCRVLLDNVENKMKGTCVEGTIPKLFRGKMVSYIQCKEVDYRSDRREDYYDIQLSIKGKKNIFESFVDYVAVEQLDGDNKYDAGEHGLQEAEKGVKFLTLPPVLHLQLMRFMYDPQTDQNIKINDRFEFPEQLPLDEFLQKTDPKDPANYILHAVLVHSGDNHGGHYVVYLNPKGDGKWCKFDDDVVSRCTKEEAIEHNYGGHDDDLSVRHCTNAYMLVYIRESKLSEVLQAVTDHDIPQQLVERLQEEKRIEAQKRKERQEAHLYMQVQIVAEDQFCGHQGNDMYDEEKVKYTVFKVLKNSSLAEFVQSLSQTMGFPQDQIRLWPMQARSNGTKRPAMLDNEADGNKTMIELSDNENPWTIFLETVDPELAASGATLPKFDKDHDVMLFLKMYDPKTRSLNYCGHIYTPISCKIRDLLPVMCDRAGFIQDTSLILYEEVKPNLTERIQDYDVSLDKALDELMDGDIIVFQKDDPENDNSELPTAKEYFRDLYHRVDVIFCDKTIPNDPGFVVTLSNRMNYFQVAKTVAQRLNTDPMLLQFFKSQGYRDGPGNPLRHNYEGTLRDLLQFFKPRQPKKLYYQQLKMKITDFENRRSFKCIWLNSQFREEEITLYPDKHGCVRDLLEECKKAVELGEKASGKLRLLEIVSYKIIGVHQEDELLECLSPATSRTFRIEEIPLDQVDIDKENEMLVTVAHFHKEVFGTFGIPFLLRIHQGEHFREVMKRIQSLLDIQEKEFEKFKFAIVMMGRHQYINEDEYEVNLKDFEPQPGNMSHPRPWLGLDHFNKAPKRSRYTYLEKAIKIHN
In short: as §1

[8] = molecular target: T5, USP8 (UniProt P40818)
T5 sequence (whole entry): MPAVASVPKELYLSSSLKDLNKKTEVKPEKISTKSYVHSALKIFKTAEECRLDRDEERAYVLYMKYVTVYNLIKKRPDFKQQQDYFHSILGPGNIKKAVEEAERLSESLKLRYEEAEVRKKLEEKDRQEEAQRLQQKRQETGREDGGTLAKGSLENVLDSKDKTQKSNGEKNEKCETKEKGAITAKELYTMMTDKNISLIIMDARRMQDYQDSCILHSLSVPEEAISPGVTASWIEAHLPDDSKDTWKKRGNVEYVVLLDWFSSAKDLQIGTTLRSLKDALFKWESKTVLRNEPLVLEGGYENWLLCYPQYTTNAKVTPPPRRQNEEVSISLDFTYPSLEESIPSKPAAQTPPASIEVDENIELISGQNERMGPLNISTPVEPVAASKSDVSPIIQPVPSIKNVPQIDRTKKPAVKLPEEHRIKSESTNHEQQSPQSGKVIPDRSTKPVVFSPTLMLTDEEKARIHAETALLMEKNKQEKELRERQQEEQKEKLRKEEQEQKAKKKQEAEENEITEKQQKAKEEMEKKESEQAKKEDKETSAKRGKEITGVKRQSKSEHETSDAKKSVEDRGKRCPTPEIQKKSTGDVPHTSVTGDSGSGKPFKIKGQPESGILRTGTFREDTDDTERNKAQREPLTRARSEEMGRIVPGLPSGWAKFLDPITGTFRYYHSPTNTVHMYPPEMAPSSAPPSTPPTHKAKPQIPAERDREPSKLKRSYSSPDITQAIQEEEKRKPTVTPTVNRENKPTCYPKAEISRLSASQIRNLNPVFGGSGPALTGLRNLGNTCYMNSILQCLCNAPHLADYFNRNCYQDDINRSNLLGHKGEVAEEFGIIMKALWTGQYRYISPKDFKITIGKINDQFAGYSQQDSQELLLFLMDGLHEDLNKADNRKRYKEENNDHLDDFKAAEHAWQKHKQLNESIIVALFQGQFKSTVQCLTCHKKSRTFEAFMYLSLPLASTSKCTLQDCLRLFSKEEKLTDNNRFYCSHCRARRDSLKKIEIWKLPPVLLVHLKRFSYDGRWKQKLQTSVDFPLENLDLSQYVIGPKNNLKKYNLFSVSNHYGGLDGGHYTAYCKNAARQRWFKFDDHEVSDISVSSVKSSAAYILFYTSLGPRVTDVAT
In short: as §1

[9] = molecular target: USP9X (UniProt Q93008)
In short: as §1

[10] = molecular target: UniProt O00487
Sequence of UniProt O00487 (O00487 whole entry): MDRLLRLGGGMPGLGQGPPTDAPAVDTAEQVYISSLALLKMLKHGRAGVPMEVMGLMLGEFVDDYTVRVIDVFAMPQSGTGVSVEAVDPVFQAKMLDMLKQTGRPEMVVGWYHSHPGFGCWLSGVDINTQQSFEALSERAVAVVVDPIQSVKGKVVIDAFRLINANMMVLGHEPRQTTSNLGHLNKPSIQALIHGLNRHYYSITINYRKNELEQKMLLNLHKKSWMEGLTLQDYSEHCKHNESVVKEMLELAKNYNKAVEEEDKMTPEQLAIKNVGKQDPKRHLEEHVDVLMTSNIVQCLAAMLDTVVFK
In short: as §1

Measured: log2 ratio of Biotin-Ahx-Ub-VS probe labelling

Cc1ncsc1CCNC(=O)CCl
inactive: [1] 0.0552 | [2] 0.359 | [3] 0.687 | [4] 0.00776 | [5] 0.325 | [6] 0.227 | [7] 0.0797 | [8] 0.298 | [9] -0.0257 | [10] 0.339
